A selection: hits, their analogues and other compounds. The true share with any hit is near 5%.
VACV mCherry inh: qHTS for Stage-Specific Inhibitors of Vaccinia Orthopoxvirus: mCherry Reporter Primary qHTS; Vaccinia virus mCherry reporter infection, fluorescence; Potency, µM (top dose mostly 36.5 µM), for the others: top-dose activity change, negative = inhibition, actives largely listed as inhibitors; hit rate 0.63% among 310,000; calls by dose curve; tested in A549 cells; further: potency means the concentration at half of the fitted maximal effect; nearly all actives have a fitted effect of over 35% in size
LmPK inhibitor: qHTS Assay for Inhibitors of Leishmania Mexicana Pyruvate Kinase (LmPK). Q27686. purified LmPK, Kinase-Glo ATP luminescence, 1 h. Potency, µM (top dose mostly 57.5 µM), without a hit: at the top dose activity change, negative = inhibition, hits mostly inhibitors. hit rate 0.37% among 290,000. AID 1721, 2009; further: potency means the concentration at half of the fitted maximal effect
Target sequence (Q27686 whole entry, looked up): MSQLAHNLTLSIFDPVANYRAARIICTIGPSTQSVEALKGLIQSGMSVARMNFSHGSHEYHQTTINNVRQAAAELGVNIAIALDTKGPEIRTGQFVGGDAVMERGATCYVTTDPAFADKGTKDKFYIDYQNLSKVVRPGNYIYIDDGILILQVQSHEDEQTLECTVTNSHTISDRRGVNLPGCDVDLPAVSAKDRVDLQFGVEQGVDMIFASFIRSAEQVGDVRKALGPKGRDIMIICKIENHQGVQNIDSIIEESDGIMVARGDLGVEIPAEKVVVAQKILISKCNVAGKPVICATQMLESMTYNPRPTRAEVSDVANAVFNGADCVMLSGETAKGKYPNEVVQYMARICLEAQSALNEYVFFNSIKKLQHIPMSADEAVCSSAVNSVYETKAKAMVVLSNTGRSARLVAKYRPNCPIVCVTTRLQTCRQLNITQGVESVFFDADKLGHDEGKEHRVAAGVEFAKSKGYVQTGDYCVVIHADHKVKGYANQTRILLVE
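Pyruvate kinase activity monitored as ATP production (luciferase luminescence). Conditions: 0.1 nM enzyme, 0.5 mM PEP, 0.1 mM ADP, 1 h, RT; normalized against uninhibited and no-enzyme wells.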
Tb PYK inh: qHTS of Trypanosoma Brucei Inhibitors; TbPYK enzyme, Kinase-Glo Plus ATP luminescence, 45 min; Potency, µM (top dose mostly 76.8 µM), without a hit: at the highest dose activity, negative = inhibition, actives largely listed as inhibitors; hit rate 0.12% among 410,000; pyruvate kinase (Trypanosoma brucei), Q57TT1; further: potency means the concentration at half of the fitted maximal effect; nearly all actives have a fitted effect of over 50% in size
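Readout: single end-point luminescence (Kinase-Glo Plus, 10 min). Reaction conditions were TbPYK/substrate plus 130 uM ADP, 45 min at RT, pH 7.2 TEA buffer. No-enzyme wells served as controls, and data were normalized before concentration-response fitting.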
Vaccinia Venus: qHTS for Stage-Specific Inhibitors of Vaccinia Orthopoxvirus: Venus Reporter Primary qHTS | Vaccinia virus Venus reporter expression, fluorescence | Potency, µM (highest dose often 36.5 µM), for the others: top-dose activity change, negative = inhibition, hits mostly inhibitors | hit rate 0.46% among 330,000; calls by dose curve; tested in A549 cells; further: potency means the concentration at half of the fitted maximal effect; nearly all actives have a fitted effect of over 30% in size
HCMV inh: qHTS Assay for inhibitors of the human cytomegalovirus (HCMV); HFF cells, HCMV-luciferase reporter, 72 h; active compounds read low; activity change, negative = inhibition, % at 57.5 µM; hit rate 4.5% among 410,000; AID 1259415, 2018; in the data active means activity change below about -60%; inconclusive means no clear call, values can overlap the other calls; inactive means above about -39%
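Steps: HFFs plated, 16 h 37C; compounds added; HCMV-luciferase added to MOI 1 PFU/cell; 72 h 37C; OneGlo reagent, 5 min room temperature; luminescence read, normalized to controls.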
* hit, by the source's call; [ ] = remark or other dose. Unless noted, the call rests on the fitted dose curve; in most records, active means well fitted curve in the direction sought with a large enough effect; inconclusive means small, poorly fitted or top-dose-only effect, or another doubt; inactive means no such curve, though single readings can be large; an effect the other way counts as inactive or inconclusive. On the % scale 0 is the no-effect control and ±100 the full control effect.

`CCCCN(CCCC)C(=O)c1cc2ccccc2c(=O)o1` gave VACV mCherry inh -2.0%, LmPK inhibitor -1.4%, Tb PYK inh -9.5%, Vaccinia Venus -4.4% and HCMV inh -68.1*.
Screening COc1nc(C)nc2c1ccc1ccccc12 returned VACV mCherry inh inactive, LmPK inhibitor -1.4%, Tb PYK inh 0.6%, Vaccinia Venus -1.5% and HCMV inh 1.3.
`COc1cccc(NC(=O)Nc2cc(NC(=O)Nc3cccc(OC)c3)c(C)nc2C)c1` gave VACV mCherry inh -15.1%, LmPK inhibitor 0.7%, Tb PYK inh 9.2%, Vaccinia Venus -6.0% and HCMV inh inconclusive.
Screening Cc1ccc(C)c(OCC(=O)N(Cc2ccccc2)c2c(N)n(Cc3ccccc3)c(=O)[nH]c2=O)c1 returned VACV mCherry inh 28.2µM*, Tb PYK inh -2.4%, Vaccinia Venus inconclusive and HCMV inh -11.0.
For CC(C)(C)C(=O)/C(=C/c1ccncc1)n1cncn1 the results were LmPK inhibitor 2.4%, Tb PYK inh -3.8% and HCMV inh -99.8*.
Screening O=C(Nc1nc(-c2ccc(S(=O)(=O)N3CCCCCC3)cc2)cs1)c1ccccc1 returned LmPK inhibitor 0.5%, Tb PYK inh -0.3% and HCMV inh -72.9*.
CN(CC#CCN1CCCC1)C(=O)c1cccc(Cl)c1 was read as Tb PYK inh -6.5% and HCMV inh 2.9.
For COc1cc(Nc2nc(SCc3ccccc3F)nc3ccccc23)cc(OC)c1 the results were VACV mCherry inh -15.0%, Tb PYK inh 0.9%, Vaccinia Venus -13.3% and HCMV inh -22.2.
Screening CCOC(=O)c1sc(NC(C)=O)cc1C returned VACV mCherry inh inactive, LmPK inhibitor 1.4%, Tb PYK inh -0.5%, Vaccinia Venus -24.8% and HCMV inh 5.4.
COc1ccc(-c2n[nH]c(=S)n2-c2ccc(C)cc2C)cc1 was read as LmPK inhibitor -2.4%, Tb PYK inh 17.8µM* and HCMV inh -2.9.
For CN(C)CCCO[C@@H]1[C@H]2OC(C)(C)O[C@H]2O[C@@H]1C(O)CO (stereo partly specified) the results were VACV mCherry inh -0.3% and Vaccinia Venus -14.1%.
COCCN(Cc1ccccc1)P(=O)(O)c1ccccc1OCC(=O)O was read as LmPK inhibitor 1.3%, Tb PYK inh -2.4%, Vaccinia Venus -15.7% and HCMV inh -19.0.
For Clc1cccc(-c2cccc3nccn23)c1Cl the results were VACV mCherry inh -4.5%, Tb PYK inh -0.3%, Vaccinia Venus -5.7% and HCMV inh -79.3*.
For CC(=O)N1CCN(Cc2nc3cc(NC(=O)Cn4nc(C)c5ccccc5c4=O)ccc3n2C)CC1 the results were VACV mCherry inh -0.5%, LmPK inhibitor 1.0%, Tb PYK inh 3.8%, Vaccinia Venus -11.1% and HCMV inh -1.1.
CCn1c(C)c(C(C)=O)c(N2CCN(c3ccc(F)cc3)CC2)nc1=S was read as VACV mCherry inh inconclusive, LmPK inhibitor -2.2%, Tb PYK inh -3.7%, Vaccinia Venus -14.8% and HCMV inh 50.4.
Screening CCCC(=O)N(Cc1cc2cccc(C)c2[nH]c1=O)c1ccccc1OC returned VACV mCherry inh -5.0%, LmPK inhibitor -3.7%, Tb PYK inh -3.8%, Vaccinia Venus -10.8% and HCMV inh -31.8.
Screening CC(NC(=O)CSc1nc2sc3c(c2c(=O)n1-c1ccccc1)CCCC3)c1ccccc1 (stereo unspecified) returned VACV mCherry inh inactive, LmPK inhibitor 1.3%, Tb PYK inh -10.7%, Vaccinia Venus -9.6% and HCMV inh -80.7*.
O=C(CN1C(=O)c2cccc3cccc1c23)N1CCN(Cc2ccc3c(c2)OCO3)CC1 was read as LmPK inhibitor 4.0%, Tb PYK inh -6.7%, Vaccinia Venus -21.3% and HCMV inh -25.2.
For CCCNC(=O)c1nnsc1S(=O)c1ccc(Cl)cc1 (stereo unspecified) the results were VACV mCherry inh inconclusive, LmPK inhibitor -4.5%, Tb PYK inh -12.5%, Vaccinia Venus inconclusive and HCMV inh -101.5*.
Screening NC(=O)c1oc2ccccc2c1NC(=O)C1CCCCC1 returned VACV mCherry inh inactive, LmPK inhibitor 0.7%, Tb PYK inh 0.5%, Vaccinia Venus -10.2% and HCMV inh -9.4.
`O=C(O)CSc1nc2sc3c(c2c(=O)n1-c1ccccc1)CCC3` gave VACV mCherry inh 1.6%, LmPK inhibitor 5.7%, Tb PYK inh -7.1%, Vaccinia Venus -19.8% and HCMV inh -24.5.
COc1ccc(S(=O)(=O)N2CCOCC2)cc1NC(=O)CN(C)Cc1c(F)cccc1Cl was read as VACV mCherry inh inconclusive, LmPK inhibitor 1.7%, Tb PYK inh -13.8%, Vaccinia Venus -20.6% and HCMV inh inconclusive.
CC(=O)Nc1ccc(Oc2nc(-c3ccccn3)nc3ccccc23)cc1 was read as VACV mCherry inh -12.6%, LmPK inhibitor 1.1%, Tb PYK inh -3.6%, Vaccinia Venus inconclusive and HCMV inh -102.2*.
Screening Clc1ccc2c(N/N=C/c3ccc(Br)cc3)ccnc2c1 returned VACV mCherry inh inconclusive, LmPK inhibitor -4.6%, Tb PYK inh -1.9%, Vaccinia Venus inconclusive and HCMV inh -73.1*.
For Cc1cc(-n2c(SCC(=O)Nc3ccc(Br)cc3)nc3n[nH]c(C)c3c2=N)ccc1Cl the results were LmPK inhibitor -0.5%, Tb PYK inh 7.6% and HCMV inh -75.3*.
`CC(=O)Nc1cccc(Oc2nc(-c3ccccn3)nc3ccccc23)c1` gave VACV mCherry inh inconclusive, LmPK inhibitor -0.3%, Tb PYK inh -3.5%, Vaccinia Venus -20.4%[7.34 µM] and HCMV inh -61.2*.
CCN(CC)C(=O)[C@H]1CC(CC(=O)NC/C=C(\C)CCC=C(C)C)C(=O)N2CCc3c([nH]c4ccc(OC)cc34)[C@]12C (stereo partly specified) was read as VACV mCherry inh 12.6µM*, Tb PYK inh -2.5%, Vaccinia Venus inconclusive and HCMV inh inconclusive.
For CC(=O)Nc1cccc(Oc2cc(C#N)c(C#N)cc2N2CCCCCC2)c1 the results were VACV mCherry inh -26.7%, LmPK inhibitor -0.1%, Tb PYK inh -1.1%, Vaccinia Venus inconclusive and HCMV inh -86.9*.
For Clc1cccc(Cl)c1C1N2CCCN12 (stereo unspecified) the results were VACV mCherry inh inactive, LmPK inhibitor 10.9%, Tb PYK inh -1.1%, Vaccinia Venus 0.9% and HCMV inh -63.1*.

Source: PubChem BioAssay
